Experimental data published in PubChem BioAssay (NCI).
About 83,000 compounds went through this panel and 20% of them were active in at least one assay; those are over-represented in the sample as a whole.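 Activity criterion: percent growth below 10, measured after cells in 96-well plates were exposed to a single compound concentration for 48 hours.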 Active and inactive are the calls of the source.

Test system: IGROV1 ovarian
Test: NCI-60 one-dose screen, 48 h (100 = growth as untreated, 0 = no growth, -100 = all killed)
Conditions: 10 µM unless noted
Protocol: Growth inhibition of the IGROV1 human tumor cell line is measured as a screen for anti-cancer activity. Cells are grown in 96 well plates and exposed to the test compound for 48 hours. Compounds are tested at a single concentration, which is 10^-5 M for most compounds. The reported endpoint is percent growth (GI% or GIPRCNT), where numbers from 0 - 100% represent growth inhibition, and numbers from -100% - 0 represent cell death. For example, a value of 40 represents 60% growth inhibition. A value of 0 means no net growth occurred over the course of the experiment. A value of -40 indicates 40% of cells at the beginning of the experiment died by the end of the experiment. A value of -100 means all cells are dead at the end of the experiment.
NCI-60 Human Tumor Cell Lines Screen was performed using the standard one-dose NCI protocol, which is described in more detail at https://dtp.cancer.gov/discovery_development/nci-60/default.htm.
Compounds with GIPRCNT values below 10 were considered active. Activity score was based on GIPRCNT using the following formula: […]
Score is 0 for GIPRCNT values of 100 or above, 50 for GIPRCNT values of 0, and 100 for GIPRCNT values of -100.

Compound	growth
Cc1csc(/N=C(N)/N=C(\N)c2cccc(C#N)c2)n1	77.7% (inactive)
Cn1cc(-c2nn3cc(-c4ccncc4)nc3s2)c2cc(F)ccc21	64.9% (inactive)
O=C(N/N=C\c1ccc(F)cc1)c1ccc2nc(-c3ccc(Br)cc3)[nH]c2c1	3.87% (active)
Cn1c(SCC(=O)c2ccco2)nc2ccccc2c1=O	86.1% (inactive)
CCN(CC)c1ccc(/C=N/NC(=O)c2ccc(S(N)(=O)=O)cc2)cc1	19.9% (inactive)
CC(=O)c1c([Si](C)(C)C)c2cc(C#N)ccn2c1C(=O)c1ccc(Br)cc1	68.7% (inactive)
O=C(CCCCCC/C=C\c1csc(Br)n1)NO	81.9% (inactive)
N#Cc1c(-c2cccs2)cc(-c2cnccn2)nc1SCC(=O)N/N=C/c1ccc(Cl)cc1	109% (inactive)
CC/C(=C(/c1ccc(Cl)cc1)c1ccc(OCCN)cc1)c1ccccc1	96.8% (inactive)
CC(C)Sc1nc(-c2ccccc2)c(C#N)c(N2CCOCC2)n1	5.14% (active)
Cc1ccc(C)c(NC2=C(Cl)C(=O)c3nc(C)ccc3C2=O)c1	-66.8% (active)
COc1ccc([C@H]2C(=O)N(c3cc(OC)c(OC)c(OC)c3)[C@@H]2c2ccc(OC)c(O)c2)cc1	28.2% (inactive)
O=C1c2ccccc2C23C(=C(c4cncnc4)c4ccccc42)CCCN13 (stereo not given)	107% (inactive)
CCCCCCN1C=C/C(=C\C(=O)n2ccc3ccccc32)c2ccccc21	42.9% (inactive)
Cn1cc(C2=C(c3coc4cc(Br)ccc34)C(=O)NC2=O)c2ccccc21	64.7% (inactive)
CC1=C(C)C(=O)C(Nc2cccc(C(F)(F)F)c2)=C(Br)C1=O	74.8% (inactive)
O=C(COc1ccc(/C=C2\C(=O)Nc3ccc(Cl)cc32)cc1)Nc1ccc(Cl)cc1	59.8% (inactive)
CCCCCCCCCCCC(=O)NC(C)(C)C(=O)N1CCCC1C(=O)NC(C)(C)C(=O)NC(C)(C)C(=O)N1CCCC1C(=O)NC(C)(C)C(=O)NC(C)(C)C(=O)N1CCCC1C(=O)NC(C)C(=O)NCCC(=O)NC(C)C(=O)NC(C)(C)C(=O)NC(C)(C)C(=O)NC(C)(C)C(=O)NCCC(=O)NC(C)(C)C(=O)NC(C)(C)C(=O)NC(C)(C)C(=O)NC(C)C(=O)NCCC(=O)O (stereo not given)	-93.8% (active)
Cc1cc2nc(C(Cl)Cl)nc(-c3ccc(S(=O)(=O)N(C)C)cc3)n2n1	23.1% (inactive)
C=C1CCc2nc(SCC(=O)O)ccc2N1	104% (inactive)

Compound	growth
CN1CCN(c2ccc(Nc3nc(NCCCNS(=O)(=O)c4cccc(F)c4)c4sccc4n3)cc2)CC1	68.9% (inactive)
COc1ccc2c(c1)c(-c1nn3cc(-c4ccncc4)nc3s1)cn2C	70.3% (inactive)
C#CCN(C)CCCOc1ccc(NCc2ccc(C(=O)NO)cc2)cc1Cl	15.6% (inactive)
COc1ccc(C2CC(c3cccc(OCCCCOc4cccc(C5=NOC(c6ccc(OC)cc6)C5)c4)c3)=NO2)cc1 (stereo not given)	89.6% (inactive)
COC(=O)c1cccc(NC2=C(Cl)C(=O)C(C)=C(C)C2=O)c1	56.2% (inactive)
CCCCCCOC(=O)c1cc(-c2ccc(F)cc2)nc2ccccc12	88.3% (inactive)
Cc1[nH]c(C(=O)Nc2ccccc2OCc2cccc(C(=O)NC3CCNC3)c2)c(Cl)c1Cl (stereo not given)	31.2% (inactive)
Cc1ccccc1Nc1nc(SC(C)C)nc(-c2ccccc2)c1C#N	-50.3% (active)
COc1cc2cc(Oc3ccc(NC(=O)Nc4ccc(F)c(C(F)(F)F)c4)cc3)c(C)nc2cc1OCCN(C)C	101% (inactive)
C/C(=N/N)c1nnn(-c2ccc(Br)cc2)c1C	95.1% (inactive)
COc1cccc2c1[C@H](OC)[C@]13O[C@@]1(C2=O)[C@H](O)[C@H](C)[C@@](O)(C(=O)[C@@H]1O[C@H]1C)[C@@H]3O	7.69% (active)
CCC(=C(c1ccc(OCCN(C)C)cc1)c1ccc(OCCN(C)C)cc1)c1ccc(Cl)cc1	-76.8% (active)
CNC(=O)c1cc(Oc2ccc3c(c2)sc2nc(-c4ccc(N(C)C)cc4)cn23)ccn1	21.5% (inactive)
Brc1cccc(-c2cc(-c3ccc4c(c3)OC=CO4)[nH]n2)c1	41.3% (inactive)
CC(=O)C1=C(C)NC(NNc2ccccc2)=NC1c1ccc([N+](=O)[O-])cc1 (stereo not given)	82.6% (inactive)
C#Cc1cc(C(=O)Nc2ccc(CNCCN3CCOCC3)c(C(F)(F)F)c2)ccc1C	101% (inactive)
Cc1ccc2c(n1)C(=O)C(Cl)=C(Nc1cc(C(F)(F)F)cc(C(F)(F)F)c1)C2=O	27.8% (inactive)
CC(C)(C)OC(=O)Nc1ccc(-c2cccc(Oc3ccc4nnc(Cl)n4n3)c2)cc1	98.8% (inactive)
CN1CCN(Cc2ccc(NC(=O)c3cncc(C#Cc4cnc5ccc(N)nn45)c3)cc2C(F)(F)F)CC1	-4.68% (active)
COc1ccc(C2C(C#N)=C(/N=C/c3ccc(Cl)cc3)Oc3c2sc2c(C)cccc32)cc1 (stereo not given)	23.6% (inactive)
